Compound activity as filed in PubChem BioAssay.
Only some compounds are listed: those with a hit (about 18% of all), similar ones and a draw of the others.
Six1-Eya2 inh: blocks human Six1 binding to Eya2 | AlphaScreen GST-Six1/His-Eya2 binding, biochemical; stronger effect = lower value | AID 651725 | activity change, % (concentration not given with the values) | Q15475+O00167 | actives 0.56% (n = 360,000); in the data active = activity change below about -65%; inconclusive = mostly about -30% to -63%
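AlphaScreen luminescence read after one hour at 37 °C in darkness. Pin-transferred compounds met GST-Six1 and His-Eya2 protein (5X stock 250 nM/500 nM) plus glutathione donor and Ni-chelate acceptor beads (5X, 50 ug/mL).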
CtBP-E1A inh: inhibitors of CtBP/E1A interaction. AlphaScreen GST-E1A/His-CtBP binding, 1536-well; stronger effect = lower value. AID 651724. actives 0.49% (n = 340,000). activity change, % (no concentration beside the values); in the data active = activity change below about -65%; inconclusive = mostly about -30% to -63%
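Protein mix (5X: 125 nM each GST-E1A, His-CtBP) was incubated with pinned compound 2 h at 37 deg C in dark, in 50 mM Tris pH 8.0 buffer with 300 mM NaCl. Glutathione donor and nickel acceptor beads followed; AlphaScreen signal read after 1 h.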
TDP1 inh: inhibitors of human tyrosyl-DNA phosphodiesterase TDP1; Potency, µM (highest dose often 130 µM), for the others: at the top dose activity change, negative = inhibition, usual class: inhibitors; actives 0.28% (n = 350,000); AID 485290; recombinant TDP1, AlphaScreen DNA substrate cleavage; Q9NUW8; note: potency is the fitted concentration of half-maximal effect; nearly all actives have a fitted effect of over 40% in size
Target sequence (Q9NUW8 whole entry, looked up): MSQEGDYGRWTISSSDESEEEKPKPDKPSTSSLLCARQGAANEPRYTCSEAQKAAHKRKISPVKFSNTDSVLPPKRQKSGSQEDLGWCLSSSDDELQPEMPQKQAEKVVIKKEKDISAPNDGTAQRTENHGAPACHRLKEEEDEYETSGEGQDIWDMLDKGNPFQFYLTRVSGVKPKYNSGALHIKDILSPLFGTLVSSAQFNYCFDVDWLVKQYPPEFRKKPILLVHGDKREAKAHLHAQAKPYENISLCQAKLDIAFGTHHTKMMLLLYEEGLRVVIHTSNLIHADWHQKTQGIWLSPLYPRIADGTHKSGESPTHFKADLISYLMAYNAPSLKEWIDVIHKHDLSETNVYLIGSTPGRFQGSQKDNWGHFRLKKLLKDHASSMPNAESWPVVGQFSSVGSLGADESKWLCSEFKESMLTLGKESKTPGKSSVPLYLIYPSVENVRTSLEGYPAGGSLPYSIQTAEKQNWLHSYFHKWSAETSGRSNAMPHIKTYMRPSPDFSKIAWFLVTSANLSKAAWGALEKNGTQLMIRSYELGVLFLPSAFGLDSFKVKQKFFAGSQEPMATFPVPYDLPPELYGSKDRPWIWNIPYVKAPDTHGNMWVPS
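Tdp1 1 nM final; 15 min RT w/ cpd; substrate 15 nM, 5 min; beads 10 ug/ml, 10 min; AlphaScreen read. Neg ctrl: no enzyme.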
IL1B secr inh: blocks inflammasome-driven IL-1 beta release | THP-1 LPS/ATP IL-1B secretion, AlphaLISA, 16 h; stronger effect = lower value | activity change, % at 57.5 µM | actives 4.7% (n = 360,000) | AID 743279; in the data active = activity change below about -50%; inconclusive = mostly about -30% to -49%
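THP-1 cells pretreated 1 hr with compounds (up to 57.5 uM final), then stimulated with LPS (250 ng/mL final) plus ATP (1.25 mM final); secreted IL-1B measured by AlphaLISA after 16 hr, decreased signal indicating inhibition.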
TDP1 cell noCPT: qHTS for Inhibitors of human tyrosyl-DNA phosphodiesterase 1 (TDP1): qHTS in cells in absence of CPT; DT40 Tdp1-/- hTDP1 cells, no CPT, ATP luminescence, 48 h; Potency, µM (top dose mostly 46.2 µM), without a hit: top-dose activity change, negative = growth inhibition, most hits filed as inhibitors; actives 15% (n = 420,000); AID 686978, 2013; note: potency is the fitted concentration of half-maximal effect; nearly all actives have a fitted effect of over 55% in size
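DT40 Tdp1-/-;hTDP1 cells, no CPT (DMSO vehicle only), 400 cells/well; compounds pin-transferred; ≥48 hr, 37 °C; CellTiter-Glo 30 min RT dark, luminescence read.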
TDP1 cell CPT: growth inhibition of DT40 Tdp1-/-;hTDP1 cells with camptothecin (screen for TDP1 inhibitors). chicken DT40 Tdp1-/-;hTDP1 cells + 20 nM CPT, ATP luminescence, 48 h. Potency, µM (top dose mostly 46.2 µM), for inactives: top-dose activity change, negative = growth inhibition, hits mostly inhibitors. actives 12% (n = 420,000); note: potency is the fitted concentration of half-maximal effect; nearly all actives have a fitted effect of over 55% in size
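Chicken DT40 Tdp1-/- cells complemented with human TDP1, 400 cells/well, exposed to compounds plus 20 nM camptothecin for at least 48 h at 37 C; viability read as ATP content by CellTiter-Glo luminescence.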
* hit, by the source's call; ? = inconclusive; · = no result shown; ! = not active in a repeat; [ ] = dose if it differs, or a comment. Unless noted, calls come from the whole dose curve; as a rule, active = well fitted curve in the direction sought with a large enough effect; inconclusive = small, poorly fitted or top-dose-only effect, or another doubt; inactive = no such curve, though single readings can be large; an effect the other way counts as inactive or inconclusive. % is set by controls: 0 for no effect and ±100 for the full control effect.

SMILES	Six1-Eya2 inh	CtBP-E1A inh	TDP1 inh	IL1B secr inh	TDP1 cell noCPT	TDP1 cell CPT
CCc1ccc(NC2=CC(=O)CC(c3ccco3)C2)cc1 (stereo unspecified)	-2.7	2.3	0.0%	-14.0	?	?
Cc1cccc(NC(=O)c2cccc(NC(=O)c3ccccc3)c2)n1	-6.3	1.1	·	-4.4	?	4.11µM*
CCCCN(C(=O)C(C)Oc1cccc(Cl)c1)c1c(N)n(CCC)c(=O)[nH]c1=O (stereo unspecified)	-2.5	12.9	-2.9%	18.8	12.2%	16.7%
CCc1nc(SCC(=O)Nc2ccccc2OC)c2c(C)c(C)sc2n1	-7.9	-13.0	·	?	20.6µM*	?
Cc1cccc(/C=C2\CCC(C3CCCC3)C2=O)c1 (stereo unspecified)	0.0	0.0	-10.8%	13.4	-9.7%	2.0%
CCn1c(/C=C/N(C(C)=O)c2ccccc2)[n+](CC)c2ccc(Cl)cc21	-4.7	-4.3	0.0%	12.6	14.6µM*	16.4µM*
CN(C)c1ccc(/C=C/c2ccc3cc(F)ccc3n2)cc1	·	·	·	·	10µM*	?
CCOC(=O)c1cc(S(=O)(=O)Nc2ccc(Br)c(C)c2)[nH]n1	·	·	0.6%	·	?	-28.1%
CN(C)CCCNC(=O)C(=O)NCC(c1cccs1)S(=O)(=O)c1ccc(F)cc1 (stereo unspecified)	2.4	8.5	0.6%	-2.3	-2.9%	?
CC(C)c1ccc(O)c(NC(=S)NC(=O)c2cccnc2)c1	-10.6	-10.4	·	11.7	18.4µM*	4.61µM*
CC(C)n1ncc2c(C(=O)NCCc3ccc(F)cc3)cc(C3CC3)nc21	1.5	9.0	1.4%	?	23.1µM*	?
CN(C)c1ccc(CN(CC2CCCO2)C(=O)c2ccc(Br)cc2)cc1 (stereo unspecified)	·	·	7.0%	·	-78.2%	?
COc1ccc(Cc2n[nH]c(=S)n2-c2ccc3c(c2)OCCO3)cc1	-1.1	·	2.4%	31.1	?	-16.0%
CCOc1ccc(S(=O)(=O)N2CCN(C(=O)c3oc4ccc(OC)cc4c3C)CC2)cc1	-3.4	-0.2	3.0%	?	?	?
COC(=O)c1sc(N2C(=O)c3oc4ccccc4c(=O)c3C2c2cccs2)nc1C (stereo unspecified)	5.6	6.3	1.1%	-7.1	16.4µM*	18.4µM*
O=C(c1noc2c1CCCC2)N1CCCCC1	4.5	6.6	5.4%	-0.2	-15.3%	-24.6%
COCCNC(=O)c1cc(-c2ccccc2OC)on1	3.4	8.4	7.4%	34.0	11.6µM*	10.3µM*
O=C(Nc1cccc(S(=O)(=O)N2CCCCC2)c1)Nc1ccc(Cl)cc1Cl	-9.3	-0.1	0.0%	-86.9*	?	?
CC(=O)N1c2ccc(S(=O)(=O)N3CCC(C(=O)Nc4ccc(F)cc4)CC3)cc2CC1C (stereo unspecified)	-0.6	-4.1	0.4%	-15.2	13µM*	18.4µM*
CC(C)=CCC/C(C)=C/CNC(=O)C[C@H]1C[C@H](C(=O)N(C(C)C)C(C)C)[C@@]2(C)c3[nH]c4cc(CCC(=O)N(C)C)ccc4c3CCN2C1=O	-13.4	-9.7	3.0%[56.1 µM]	-66.8*	9.2µM*	10.3µM*
CN(C)S(=O)(=O)c1ccc(C(=O)NCC(=O)N/N=C/c2ccccc2)cc1	3.1	-0.7	0.0%	24.8	-20.2%	?
C#CCOCCOCCOCCNc1nc(N2CCN(C(=O)CCCCCCCCCCNC(=O)[C@H](CCCCN)n3cc(CCO)nn3)CC2)nc(N2CCN(C(=O)CCCCCCCCCCNC(=O)[C@H](CCCCN)n3cc(C[C@@H](C)CC)nn3)CC2)n1	0.7	-17.9	0.0%	-20.5	?	?
O=c1c(-c2c(O)cc(O)c3c2O[C@H](c2ccc(O)cc2)CC3)c(-c2ccc(O)cc2)oc2cc(O)cc(O)c12	-10.2	-0.8	7.6%	50.3	5.17µM*	?
Cn1c(=O)oc2cc(S(=O)(=O)N3CCCC(C(=O)N4CCc5ccccc5C4)C3)ccc21 (stereo unspecified)	-6.2	-2.1	-2.9%	-5.6	14.6µM*	16.4µM*
CCOC(=O)c1c(NC(=O)CSc2nc3cccnc3n2C)sc(C(C)=O)c1C	-1.9	2.8	4.9%	-1.9	13µM*	18.4µM*
SMILES	Six1-Eya2 inh	CtBP-E1A inh	TDP1 inh	IL1B secr inh	TDP1 cell noCPT	TDP1 cell CPT
O=C(OCC(=O)N(CCc1ccccc1)Cc1ccccc1)c1cccc(O)c1	-2.8	-3.1	·	-7.6	-18.3%	-28.4%
O=C(CSc1nc2ccccc2s1)N1CCCCC1	0.6	7.9	2.3%	11.9	-11.1%	-4.2%
CCCCc1c(-c2ccc(F)cc2)ncn1CCc1ccccc1OC	-15.4	-8.4	·	?	20.6µM*	?
COc1cccc(CNc2nc3cc(-c4cccc(C(F)(F)F)c4)sc3c(=O)n2C)c1OC	-2.0	-0.8	·	-3.8	?	?
Cn1nccc1C(=O)NCC1CCC2(CCN(Cc3ccc(-c4ccc(Cl)cc4)o3)CC2)O1 (stereo unspecified)	·	·	·	·	14.6µM*	?
CC1CCc2c(sc(NC(=O)CN3CCN(C(=O)c4ccco4)CC3)c2C#N)C1 (stereo unspecified)	-9.5	-3.7	0.0%	-7.7	25.9µM*	18.4µM*
O=C1CCCN1CC(O)CS(=O)(=O)c1ccc(Cl)cc1 (stereo unspecified)	-0.1	9.4	-11.9%	0.9	-0.1%	-2.8%
CCOC(=O)C1=C(C)NC2=C(C(=O)CCC2)C1c1cccnc1 (stereo unspecified)	2.1	11.5	4.3%	2.6	-6.0%	-11.2%
CS(=O)(=O)c1ccc(Nc2nc(C(N)Cc3ccccc3)cs2)cc1 (stereo unspecified)	2.5	-7.4	·	-0.2	20.6µM*	?
Cc1ccc(C(=O)c2ccccc2C(=O)OCC(=O)NC(=O)NC(C)(C)C)cc1	-1.1	7.8	1.8%	19.8	-25.5%	-15.6%
Oc1ccc(/C=N/N2CCN(Cc3ccccc3)CC2)cc1	0.4	·	·	15.7	-14.0%	0.0%
COc1ccc(C2NC(=O)NC(C)=C2C(=O)OC2CCC(C)CC2)cc1 (stereo unspecified)	-2.9	·	4.5%	-64.5*	18.4µM*	?
O=C(CCn1cnnn1)Nc1cc(C(F)(F)F)cc(C(F)(F)F)c1	·	·	-0.6%	·	·	·
Cc1ccc(CNC(=O)C(C)n2c(=O)cc(C(F)(F)F)c3c(C)nn(C)c32)cc1 (stereo unspecified)	·	·	4.5%	·	?	25.9µM*
COc1ccc(NC(=O)C(Cc2ccccc2)n2cccc2)c(OC)c1 (stereo unspecified)	-21.7	·	7.7%	-6.4	18.4µM*!	23.1µM*!
Cc1ccc(NC(=O)C2(C)CCN2C(=O)CCC2CCCC2)cc1C (stereo unspecified)	9.5	10.0	·	0.0	?	?
